Compounds with a hit are over-represented: about 18% of the library has one in this group of screens.
TDP1 cell CPT – qHTS for Inhibitors of human tyrosyl-DNA phosphodiesterase 1 (TDP1): qHTS in cells in presence of CPT. AID 686979, 2013. chicken DT40 Tdp1-/-;hTDP1 cells + 20 nM CPT, ATP luminescence, 48 h. 12% of 420,000 active. Potency, µM (titrated, usually from 46.2 µM), inactives show at the highest dose activity change, negative = growth inhibition, actives largely listed as inhibitors; further: potency means the concentration at half of the fitted maximal effect; nearly all actives have a fitted effect of over 55% in size
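Chicken DT40 Tdp1-/- cells stably complemented with human TDP1 were seeded at 400 cells/well in medium containing 20 nM camptothecin, exposed to pin-transferred compounds, and grown at 37 °C for at least 48 hr. Viability was read as ATP luminescence.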
TDP1 block – qHTS Assay for Inhibitors of Tyrosyl-DNA Phosphodiesterase (TDP1); Tyrosyl-DNA phosphodiesterase 1 (Homo sapiens), Q9NUW8; recombinant TDP1, AlphaScreen DNA substrate cleavage; Potency, µM (doses to about 130 µM), without a hit: top-dose activity change, negative = inhibition, most hits filed as inhibitors; 0.28% of 350,000 active; further: potency means the concentration at half of the fitted maximal effect; nearly all actives have a fitted effect of over 40% in size
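Signal: AlphaScreen proximity between streptavidin donor and anti-FITC acceptor beads on intact substrate. Reaction: Tdp1 1 nM, substrate 15 nM final, 5 min RT after 15 min compound preincubation.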
TDP1 cell noCPT – qHTS for Inhibitors of human tyrosyl-DNA phosphodiesterase 1 (TDP1): qHTS in cells in absence of CPT | DT40 Tdp1-/- hTDP1 cells, no CPT, ATP luminescence, 48 h | AID 686978, 2013 | Potency, µM (top dose mostly 46.2 µM), for inactives: top-dose activity change, negative = growth inhibition, actives largely listed as inhibitors | 15% of 420,000 active; further: potency means the concentration at half of the fitted maximal effect; nearly all actives have a fitted effect of over 55% in size
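Growth kinetics read by CellTiter-Glo luminescence after ≥48 hr at 37 °C. Cells: DT40 Tdp1-/- stably carrying human TDP1, 400 per well, compound exposure in the absence of CPT (DMSO vehicle).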
Six1-Eya2 inh – qHTS Assay for Inhibitors of the Six1/Eya2 Interaction; Homeobox protein SIX1 (Homo sapiens) + Protein phosphatase EYA2 (Homo sapiens), …; AlphaScreen GST-Six1/His-Eya2 binding, biochemical; hits give low values; activity change, % (concentration not given with the values); 0.56% of 360,000 active; in the data active means activity change below about -65%; inconclusive means mostly about -30% to -63%
Target sequence (O00167 whole entry, looked up): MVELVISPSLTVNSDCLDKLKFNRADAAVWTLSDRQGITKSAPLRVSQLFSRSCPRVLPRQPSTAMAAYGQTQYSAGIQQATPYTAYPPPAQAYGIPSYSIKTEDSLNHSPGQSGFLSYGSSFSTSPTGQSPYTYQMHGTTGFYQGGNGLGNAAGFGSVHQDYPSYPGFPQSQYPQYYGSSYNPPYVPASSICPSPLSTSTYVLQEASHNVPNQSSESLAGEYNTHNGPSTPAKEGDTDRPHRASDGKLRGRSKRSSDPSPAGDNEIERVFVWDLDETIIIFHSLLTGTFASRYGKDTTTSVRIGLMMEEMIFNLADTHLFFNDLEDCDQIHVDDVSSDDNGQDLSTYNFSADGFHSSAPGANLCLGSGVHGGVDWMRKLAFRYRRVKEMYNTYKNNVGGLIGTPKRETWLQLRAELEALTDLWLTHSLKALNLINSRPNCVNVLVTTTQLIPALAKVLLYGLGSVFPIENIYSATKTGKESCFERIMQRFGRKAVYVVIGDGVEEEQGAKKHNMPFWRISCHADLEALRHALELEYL
Target sequence (Q15475 whole entry, looked up): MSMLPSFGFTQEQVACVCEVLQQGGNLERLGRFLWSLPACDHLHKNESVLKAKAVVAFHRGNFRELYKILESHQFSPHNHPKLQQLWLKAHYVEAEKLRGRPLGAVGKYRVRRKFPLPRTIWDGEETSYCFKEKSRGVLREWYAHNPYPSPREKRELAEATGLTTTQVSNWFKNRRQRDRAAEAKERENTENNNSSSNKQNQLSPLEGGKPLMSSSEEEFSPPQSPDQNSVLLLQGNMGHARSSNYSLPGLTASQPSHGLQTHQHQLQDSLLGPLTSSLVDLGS
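AlphaScreen with GST-Six1 and His-Eya2 (5X mix: 250 nM and 500 nM), glutathione donor and nickel acceptor beads; buffer 50 mM Tris pH 8.0, 300 mM NaCl, 1 mM TCEP; 1 h at 37 C in the dark.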
CtBP-E1A inh – qHTS Assay for Inhibitors of the CtBP/E1A Interaction; AID 651724, 2012; CtBP / adenovirus E1A interaction (AlphaScreen); activity change, % (test concentration not listed); AlphaScreen GST-E1A/His-CtBP binding, 1536-well; hits give low values; 0.49% of 340,000 active; in the data active means activity change below about -65%; inconclusive means mostly about -30% to -63%
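Homogeneous bead-based format: GST-tagged E1A captured on glutathione donor beads, His-tagged CtBP on nickel acceptor beads; compounds precede bead addition by 2 h at 37 °C.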
IL-1B inflam inh – qHTS for Inhibitors of Inflammasome Signaling: IL-1-beta AlphaLISA Primary Screen. THP-1 LPS/ATP IL-1B secretion, AlphaLISA, 16 h; hits give low values. activity change, % at 57.5 µM. 4.7% of 360,000 active. AID 743279, 2014; in the data active means activity change below about -50%; inconclusive means mostly about -30% to -49%
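Secreted IL-1B measured by AlphaLISA bead assay after 16 h compound exposure of THP-1 cells; compounds (final up to 57.5 uM) added 1 h before LPS (250 ng/mL) and ATP (1.25 mM) stimulation; lower signal means less secretion.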
An asterisk follows results filed as active; ? = inconclusive; nt = no result given; [ ] = another dose, or the depositor's remark. Unless noted, the call rests on the fitted dose curve; in most records, active means well fitted curve in the direction sought with a large enough effect; inconclusive means small, poorly fitted or top-dose-only effect, or another doubt; inactive means no such curve, though single readings can be large; an effect the other way counts as inactive or inconclusive. On the % scale 0 is the no-effect control and ±100 the full control effect.

SMILES	TDP1 cell CPT	TDP1 block	TDP1 cell noCPT	Six1-Eya2 inh	CtBP-E1A inh	IL-1B inflam inh
COc1ccc(C(=O)N2CC3(CC(c4cccc(NC(=O)CC(c5ccccc5)c5ccccc5)c4)=NO3)C[C@H]2C(N)=O)cc1 (stereo not given in full)	?	5%	?	-1	-1	?
Cc1c(C)c2ccc(O[C@@H]3O[C@H](CO)[C@@H](O)[C@H](O)[C@H]3O)c(C)c2oc1=O	28%	nt	-23%	0	-2	-16
Cc1ccc(C)c(Cn2c3ccccc3c3cnn(CC(=O)NCCc4ccccc4)c(=O)c32)c1	?	3%	-21%	nt	nt	nt
COc1cccc(C#Cc2ccc3c(c2)O[C@H](CN(C)C)[C@@H](C)CN([C@@H](C)CO)S3(=O)=O)c1	?	nt	?	-12	-4	-15
Cc1ccc(CN2C3=NCCCN3c3ccccc32)cc1	15µM*	1%	?	9	-3	-4
CC(C1CC2CCC1C2)n1c(COc2ccccc2F)nnc1SCC(N)=O (stereo not given)	?	8%	?	-6	0	-4
COc1cc(NC(=O)c2c(F)c(F)c(OC)c(F)c2F)ccc1NC(=O)c1cccs1	21µM*	3%	18µM*	?	?	0
CCn1c(NC(=S)Nc2ccccc2)nc2ccccc21	5.2µM*	8%	4.6µM*	1	-3	-9
Cc1ncc(CO)c2c1Oc1nc(-c3ccc(Cl)cc3)nc(SCC(=O)N3CCCCC3)c1C2	?	0%	16µM*	nt	nt	nt
CC(=O)c1cccc(NC(=O)c2ccc([N+](=O)[O-])o2)c1	8.2µM*	nt	15µM*	7	0	-87*
CCOc1ccc(C(=O)N(Cc2sccc2C)C2CCS(=O)(=O)C2)cc1 (stereo not given)	?	2%	-27%	nt	nt	nt
Cc1nc(SCC(=O)N2CCCC2=O)c2c(C)c(C)sc2n1	?	nt	?	1	-1	3
O=C(CC1(O)C(=O)N(CCc2ccccc2)c2ccccc21)c1ccccn1 (stereo not given)	2.6µM*	6%	5.2µM*	5	-15	-10
O=C(Nc1ncc(Cc2cccc(Cl)c2)s1)c1ccc([N+](=O)[O-])cc1	?	3%	8.2µM*	-3	-16	-19
Cc1cc(C(=O)NC2CCCCC2C)c2ccccc2n1 (stereo not given)	-15%	-3%	-6%	-9	6	37
O=C(N/N=C1/C[C@@H](O)[C@@H](O)[C@@H]2[C@@H]3C(=O)N(c4cccc(Oc5ccccc5)c4)C(=O)[C@H]3CC[C@@H]12)OCc1ccccc1	nt	11%[21 µM]	nt	nt	nt	nt
CC(C)[C@@H]1CN=C(N)N1C[C@@H]1CCCN1C[C@H](C)N1C[C@@H](Cc2ccccc2)N(CCc2ccc(Cl)c(Cl)c2)C1=N	?	1%	?	-1	?	-75*
CCOC(=O)c1ccc2c(c1)n(CCCS(=O)(=O)[O-])c(/C=C/c1ccc(Cl)cc1)[n+]2CC	0%	3%	-1%	3	-3	3
COc1ccc(/C=C2\Oc3cc(OC(=O)N4CCOCC4)ccc3C2=O)cc1	18µM*	0%	13µM*	3	nt	-1
Cc1cccc(OCCSc2nc(N)cc(N)n2)c1	?	nt	21µM*	-1	1	-27
O=C(Cn1nc2c(cc1=O)CCCC2)NCc1ccc(Cl)cc1	16µM*	1%	18µM*	nt	nt	nt
CCN(c1ccccc1)S(=O)(=O)c1cc(C(=O)Nc2ccc(Br)cc2)ccc1F	21µM*	0%	21µM*	1	2	?
O=C(Nc1ccc(OC(F)F)cc1)c1nc(SCc2ccccc2F)ncc1Cl	?	nt	13µM*	nt	nt	nt
CCCN1C(=O)S/C(=C/c2ccc(N3CCOCC3)o2)C1=O	26µM*	6%	16µM*	2	-1	-91*
O=C(NCC(=O)N1CCCC1)c1ccc(Br)o1	-3%	nt	5%	3	-13	-6
SMILES	TDP1 cell CPT	TDP1 block	TDP1 cell noCPT	Six1-Eya2 inh	CtBP-E1A inh	IL-1B inflam inh
O=C(c1ccc(Cl)c(S(=O)(=O)N2CCCC2)c1)N1CCCC(C(F)(F)F)C1 (stereo not given)	-23%	0%	?	11	-7	0
COc1ccc(OCCNC(=O)c2ccccc2Cl)cc1	-17%	nt	10%	3	6	-25
CCN(CC)S(=O)(=O)c1cccc(NC(=O)CN(C)Cc2cccc(OC)c2)c1	?	1%	23µM*	13	-23	29
Cc1nn(CC(=O)Nc2cc(S(=O)(=O)N(C)C)ccc2Cl)c(C)c1[N+](=O)[O-]	-19%	0%	-22%	3	10	1
C/C(=N\NC(=O)CNC(=O)c1cccs1)c1ccc(Cl)c(Cl)c1	2.6µM*	2%	?	-6	-11	-19
N#CSCC(=O)c1cccc2ccccc12	4.6µM*	5%	4.6µM*	-14	3	-61*
COc1cccc(/C=N/n2c(SC)nnc2-c2ccccc2)c1O	10µM*	-1%	16µM*	-6	-1	40
COc1cc(CNCCO)cc(Br)c1OCc1ccccc1Cl	23µM*	2%	?	-1	-11	-15
CCOc1ccc(C(C)=O)cc1COC(=O)c1ccccc1C(=O)N(C)Cc1ccccc1	18µM*	5%	7.3µM*	6	-13	?
CCOc1ccc2nc3cc(NCc4ccc(OC)cc4)ccc3c(N)c2c1	15µM*	nt	21µM*	-5	nt	-9
Cc1ccc2nc(N3CCN(C(=O)C4CC4)CC3)sc2c1	-1%	-8%	-12%	nt	nt	nt
CCOC(=O)Cc1c(C)nc(-c2ccccc2)[nH]c1=O	-3%	0%	-3%	2	-1	14
COC(=O)C1=C(C)NC(C)=C(C(=O)OCCN2CCN(C(c3ccccc3)c3ccccc3)CC2)C1c1cccc([N+](=O)[O-])c1 (stereo not given)	6.7µM*	nt	4.7µM*	nt	nt	nt
COc1ccc(C2=NOC(Cn3c(Cc4ccc(Cl)cc4)nc4c3c(=O)n(C)c(=O)n4C)C2)cc1 (stereo not given)	26µM*	2%	23µM*	3	0	-29
Cc1ccc(-c2csc(NC(=O)CSc3nc4ccccc4[nH]3)n2)cc1	21µM*	4%	23µM*	-4	2	-13
Cn1c(=O)[nH]c(=O)c2c1nc(Sc1nc3ccccc3s1)n2Cc1ccccc1	8.2µM*	2%	6.5µM*	-8	-2	-4
Cc1ccc(OCCCCN(C)Cc2ccccc2)c(Br)c1	23µM*	-1%	18µM*	10	14	-98*
Cn1cc(C(=O)c2ccc(Cl)cc2)cc1-c1nc2ccccc2n1C	13µM*	9%	18µM*	-20	-6	-72*
Cc1ccccc1CN(C)CC(=O)Nc1ccccc1-c1ccccc1	-18%	0%	?	5	-4	-4
COc1cc(Cl)c(C)cc1NC(=O)c1ccc2c(Cl)c3c(nc2c1)CCC3	1%	6%	1%	nt	nt	nt
O=C(NCc1ccco1)c1ccc(Cn2c(SCc3ccccc3F)nc3cccnc32)cc1	?	6%	23µM*	nt	nt	nt

High-throughput results as filed in PubChem.
